According to PubChem BioAssay (NCATS):
Records with an inconclusive call do not appear. Entries that show only a call come without a potency. Active and inactive are the calls of the source. Calls follow the shape of the full dose curve.

Experiment: Confirmatory qHTS for VERO E6 Cytotoxicity Assay: Counterscreen for SARS-CoV-2 CPE Assay (AID 1508605); also: nearly all actives have a fitted effect of over 60% in size
Conditions: cell viability luminescence; series mostly up to 20 µM
Potency is read from the fitted curve at half-maximal effect.

SMILES | Potency
CO[C@H]1/C=C\C=C(\C)C(=O)NC2=CC(=O)C(NCCN(C)C)=C(C[C@@H](C)C[C@H](OC)[C@H](O)[C@@H](C)/C=C(/C)[C@@H]1OC(N)=O)C2=O | 5.62 µM (active)
COC(=O)CC[C@@H](C)C1CCC2C3CCC4C[C@H](OC(C)=O)CCC4(C)C3C[C@H](O)C21C (some centres undefined) | inactive
COc1ccc(NC(=O)c2ccc(-c3ccc(-c4nnc(C)o4)cc3C)cc2)cc1N1CCN(C)CC1 | inactive
CCCc1cc(C)[nH]c(=O)c1CNC(=O)c1cc(-c2ccnc(N3CCN(C)CC3)c2)cc2c1cnn2C(C)C | inactive
CCC(C)C(=O)OC1C(C)C2(O)C(C=C(CO)CC3(O)C(=O)C(C)=CC32)C2C(C)(C)C12OC(=O)C(C)C (centres undefined) | inactive
COc1cc2nc(N3CCCCC3)nc(NC3CCN(C)CC3)c2cc1OC | 10 µM (active)
COc1ccccc1N1CCN(CC[C@@](C)(C(=O)C2CCCCC2)c2ccccc2)CC1 | inactive
COc1cc2nc(N3CCC(N4CCCCC4)CC3)nc(NC3CCCCCC3)c2cc1OC | 6.31 µM (active)
C=C1Cc2c(Cl)cc3[nH]c4c5c3c2[C@@]2(O)[C@@H]1C[C@@H]2C(C)(C)O[C@H]5C1CC[C@@]2(O)[C@@]35O[C@@H]3[C@H]3OC(C)(C)[C@H]3O[C@H]5CC[C@]2(C)[C@@]41C (some centres undefined) | inactive
Cc1ccc(-c2c(C(=O)CCl)n(CCCO)c3ncnc(N)c23)cc1 | inactive
Cc1nnc(-c2ccc(-c3ccc(C(=O)Nc4ccc(O)c(N5CCN(C)CC5)c4)cc3)c(C)c2)o1 | inactive
C[C@@H]1CN(CC(=O)N2CC(C)(C)c3ncc(Cc4ccc(F)cc4)cc32)[C@@H](CN2CCOC[C@H]2C)CN1 | inactive
O=C(NCc1ccccc1)[C@H](Cc1ccccc1)NC(=O)[C@H]1O[C@@H]1C(=O)NCCc1ccc(O)cc1 | inactive
COc1ccc2c(c1)[C@]1(C[C@H]1c1ccc3c(/C=C/c4ccc(CN5C[C@@H](C)O[C@@H](C)C5)cc4)n[nH]c3c1)C(=O)N2 | inactive
O=C(/C=C/c1ccccc1)NC(NC(=S)Nc1cccc2cccnc12)C(Cl)(Cl)Cl (centres undefined) | inactive
CCc1ccccc1OC[C@@H](O)CN[C@H]1CCCc2ccccc21 | inactive
C/C1=C\CCC2=CC(OC2=O)C(C)(C)/C=C/C1=O (centres undefined) | inactive

SMILES | Potency
CSc1ccc(C(=O)/C=C/c2cc(C)c(OC(C)(C)C(=O)O)c(C)c2)cc1 | inactive
Cc1ccc(NCCN(C)CCNc2ccnc3cc(Cl)ccc23)c2c(=O)c3ccccc3sc12 | inactive
CCC(C)CNCC(=O)N1CCc2sccc2C1COc1cccc(C)c1 (centres undefined) | inactive
COc1cc2nc(N3CCCCC3)nc(NC3CCN(Cc4ccccc4)CC3)c2cc1OC | 10 µM (active)
Cc1nc2ccc(Oc3ccc(F)cc3)cc2c(=O)n1C[C@H]1CCCN(C(C)C)C1 | inactive
CC/C(=C(/CC)c1ccc(O)c(CN(CC)CC)c1)c1ccc(O)c(CN(CC)CC)c1 | inactive
CC(C)(C[C@@](O)(Cc1cc2ccncc2[nH]1)C(F)(F)F)c1cc(F)ccc1O | inactive
C[C@H](NC(=O)[C@H](Cc1ccccc1)NC(=O)OCc1ccccc1)C(=O)CF | inactive
COc1cc(NC(=O)Nc2cccc(CNC(=O)O[C@H]3CCOC3)c2)ccc1-c1cnco1 | inactive
C=CC(C)(C)c1[nH]c2ccccc2c1C1=C(O)C(=O)C(c2c[nH]c3c(CC=C(C)C)cccc23)=C(O)C1=O | 3.98 µM (active)
c1ccc2c(-c3cnn4cc(-c5ccc(OCCN6CCOCC6)cc5)cnc34)ccnc2c1 | inactive
Cc1nc(C)c(CN2CCN(C(c3ccc(F)cc3)c3ccc(F)cc3)CC2)nc1C | inactive
O=C(c1ccc(-c2ccc(Cl)cc2)o1)N(Cc1ccccn1)c1ccc(N2CCNCC2)cc1 | 11.2 µM (active)
O=C1c2ccccc2-c2nc3nnnn3nc21 (tested in a mixture with another compound) | 1.12 µM (active)
CC(C)c1cccc2c(-c3ccccc3)cc(-c3ccc(-c4ccc(C(=O)O)cc4)[nH]3)nc12 | inactive
CCC(C)C(=O)OC12C(OC(C)=O)C(C)C3(O)C(C=C(CO)CC4(O)C(=O)C(C)=CC43)C1C2(C)C (centres undefined) | inactive
C[C@@H]1O[C@@H](O[C@@H]2[C@@H](O)[C@H](O[C@@H]3[C@@H](O)[C@@H](O)[C@H](O[C@H]4[C@H](OC(=O)[C@]56CCC(C)(C)C[C@H]5C5=CCC7[C@@]8(C)C[C@H](O)[C@H](O[C@@H]9O[C@@H](C)[C@H](O)[C@@H](O)[C@H]9O)[C@@](C)(CO)C8CC[C@@]7(C)[C@]5(C)C[C@H]6O)O[C@H](C)[C@H](O)[C@@H]4O)O[C@H]3C)OC[C@H]2O)[C@H](O)[C@H](O)[C@H]1O (some centres undefined) | 1.91 µM (active)
